Vaccinia mCherry = inhibitors of vaccinia virus infection (mCherry reporter signal). Vaccinia virus mCherry reporter infection, fluorescence. hit rate 0.63% among 310,000. AID 720579. Potency, µM (doses to about 36.5 µM), inactives show at the top dose activity change, negative = inhibition, hits mostly inhibitors; calls by dose curve; tested in A549 cells; further: potency means the concentration at half of the fitted maximal effect; nearly all actives have a fitted effect of over 35% in size
HCMV antiviral = blocks human cytomegalovirus replication; HFF cells, HCMV-luciferase reporter, 72 h; hits give low values; activity change, negative = inhibition, % at 57.5 µM; hit rate 4.5% among 410,000; AID 1259415; in the data active means activity change below about -60%; inconclusive means no clear call, values can overlap the other calls; inactive means above about -39%
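Two compound doses tested in HFFs infected with HCMV-luciferase, MOI 1 PFU/cell, 72 h at 37C. Lysate luminescence read with OneGlo; data normalized against buffer-only and 10uM Salinomycin inhibitor controls.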
FMDV inh = foot and mouth disease virus antiviral activity | Potency, µM (series often up to 57.9 µM), for inactives: at the highest dose activity change, negative = inhibition, usual class: inhibitors | hit rate 1.2% among 410,000 | AID 1159524 | FMDV antiviral cell-based qHTS; calls by dose curve; tested in HEK293T cells; further: read-out not given here; potency means the concentration at half of the fitted maximal effect; nearly all actives have a fitted effect of over 45% in size
Vaccinia Venus = inhibitors of vaccinia virus (Venus reporter) | Vaccinia virus Venus reporter expression, fluorescence | Potency, µM (titrated, usually from 36.5 µM), without a hit: at the highest dose activity change, negative = inhibition, usual class: inhibitors | hit rate 0.46% among 330,000; calls by dose curve; tested in A549 cells; further: potency means the concentration at half of the fitted maximal effect; nearly all actives have a fitted effect of over 30% in size
Lassa entry inh = Lassa virus entry inhibition; Lassa virus pseudotype entry inhibition, cell reporter; Potency, µM (titrated, usually from 37.9 µM), for inactives: at the highest dose activity change, negative = inhibition, usual class: inhibitors; hit rate 1.2% among 300,000; AID 540256; calls by dose curve; tested in HEK293 cells; further: potency means the concentration at half of the fitted maximal effect; nearly all actives have a fitted effect of over 50% in size
MARV entry inh = inhibitors of Marburg virus binding or cell entry; Marburg virus pseudotyped entry inhibition, cell reporter; Potency, µM (top dose mostly 37.8 µM), without a hit: at the top dose activity change, negative = inhibition, most hits filed as inhibitors; AID 540276; hit rate 1.8% among 300,000; calls by dose curve; tested in HEK293 cells; further: potency means the concentration at half of the fitted maximal effect
* marks the source's active call; other numbers are inactive results; i = inactive; ? = inconclusive; . = not tested or not shown; [ ] = another dose, or the depositor's remark. Sampled rows, rich in hits. Any-hit rate of the full collection: about 6.5%. On the % scale 0 is the no-effect control and ±100 the full control effect.

SMILES | Vaccinia mCherry | HCMV antiviral | FMDV inh | Vaccinia Venus | Lassa entry inh | MARV entry inh
COc1ccc(C(=O)CC(Nc2ccc([N+](=O)[O-])cc2)c2ccc(Cl)cc2)cc1 (centres undefined) | . | -88* | -16% | . | ? | ?
O=C(/C=C/c1ccco1)NC(=S)Nc1cc(-c2nc3ccccc3s2)ccc1Cl | i | 280 | 6% | -29% | -23% | ?
COc1cc(C2c3cc4c(cc3C(OC(C)=O)[C@H]3COC(=O)C23)OCO4)cc(OC)c1OC (some centres undefined) | -36% | . | -16% | -31% | . | .
COc1ccc(CCn2c(=N)c(C(=O)NCC3CCCO3)cc3c(=O)n4cccc(C)c4nc32)cc1 (centres undefined) | . | -108* | -10% | . | . | .
CCCCOc1ccc(C(C)NC(=O)c2cccc(Nc3nc4ccccc4n4nnnc34)c2)cc1 (centres undefined) | ? | -98* | -18% | ? | 0%[46.1 µM] | .
CC(=O)C1=CCN(C)CC1 | . | -34 | . | . | . | .
COc1ccc(-n2c(CCNC(=O)c3ccc(-c4cccc(F)c4)cc3)nnc2SC)cc1 | -17% | . | -5% | -11% | . | .
CC(=O)O[C@@H]1[C@H]2[C@@H](C[C@@H](C)[C@@H]3C=CC(=O)[C@@]13C)OC(=O)[C@@H]2C | -27% | -2 | 0% | ? | . | .
COc1ccc(S(=O)(=O)Nc2ccc(Nc3ccccc3)cc2)cc1 | . | -70* | 7% | . | . | .
O=C(c1ccc2c(=O)n(Cc3ccc(Cl)cc3)c(=S)[nH]c2c1)N1CCOCC1 | -4% | -65* | ? | -18% | ? | -16%[46.1 µM]
N#CC1=C(N)Oc2cc(N)ccc2C1c1cccnc1 (centres undefined) | -19% | 4 | -21% | -26% | -1% | 16µM*
COc1ccc(S(=O)(=O)N2CCCC2CNC(=O)C(=O)Nc2ccc(C)cc2)cc1 (centres undefined) | ? | ? | 0% | -14% | ? | ?
CC(C)C[C@H]1COc2cc(Br)ccc2S(=O)(=O)N1Cc1ccc(Cl)cc1 | . | 16 | . | . | . | ?
Fc1ccc(NC(=S)N2CCCN(c3ccc(C(F)(F)F)cn3)CC2)c(F)c1 | . | -80* | ? | . | . | .
Cc1nc(NCc2ccc3nsnc3c2)sc1-c1ccn(C)n1 | -21% | . | 16% | -17% | . | .
CCC1=NN(C(=O)c2ccccc2O)C(O)(c2ccccc2)C1 (centres undefined) | . | -76* | -8% | . | . | .
Nc1ncnc2c1nc(Cl)n2C1OC(CO)C(O)C1O (centres undefined) | ? | . | ? | -28% | . | .
O=C(Nc1ccc2c(c1)OCO2)c1csc([C@H]2C[C@H](O)[C@@H](CO)O2)n1 | 38% | -97* | -3% | -5% | . | .
COc1ccc(CCNC(=O)CCCN2C(=O)c3ccccc3C2=O)cc1 | -2% | -81* | 1% | 3% | -29% | -5%[46.1 µM]
Cc1ccccc1Cc1c(C)nc2nc(SCC(=O)NCCCN3CCCCC3)nn2c1C | -8% | . | -20% | -5% | ? | ?
CC(=O)OC[C@H]1O[C@H](C#Cc2ccccc2Cl)C=C[C@H]1OC(C)=O | . | . | . | . | . | -1%[14.2 µM]
O=C(N/N=C/c1cc([N+](=O)[O-])ccc1O)Nc1ccccc1 | ? | 6 | 3% | -21% | -28% | ?
CC(C)c1ccc(NC(=O)c2ccc3c(c2)CCN3S(=O)(=O)c2ccccc2)cc1 | ? | -30 | ? | ? | ? | ?
Cc1ccccc1Cn1nnc2c(=O)[nH]c(C3CCCN(C(=O)c4ccc(C(C)(C)C)cc4)C3)nc21 (centres undefined) | -15% | 9 | ? | -10% | -15%[46.1 µM] | -2%[46.1 µM]
CC1CCCN(c2cccc3c2S(=O)(=O)N(Cc2cccc(F)c2)[C@@H](C)[C@H](c2ccccc2)O3)C1 (some centres undefined) | . | -15 | . | . | . | .
SMILES | Vaccinia mCherry | HCMV antiviral | FMDV inh | Vaccinia Venus | Lassa entry inh | MARV entry inh
Cc1ccc(C(=O)C[n+]2cc(-c3ccc(C)cc3)n3c2CCCCC3)cc1 | -12% | -102* | 10µM* | -24% | ? | ?
COc1ccc(CN2C(=O)[C@@H]3Cc4c([nH]c5ccccc45)C(C)(C)N3C2=O)cc1 | . | -31 | 0% | . | . | .
Cc1ccc(NC(=O)C2CCN(S(=O)(=O)c3ccc4c(c3)NC(=O)C(C)S4)CC2)c(Cl)c1 (centres undefined) | . | 0 | 18µM* | . | . | .
CC[n+]1c(/C=C/C=C/N(C(C)=O)c2ccccc2)sc2cc(OC)ccc21 | 179% | -66* | ? | i | ? | ?
CN(c1cccc(NC(=O)CN(c2ccc(F)cc2)S(C)(=O)=O)c1)S(C)(=O)=O | -18% | -2 | -11% | -25% | -5% | 11%[46.1 µM]
CCCCCCc1cc2cc(C(=O)Nc3ccccc3)c(=O)oc2cc1O | i | -100* | ? | -10% | 3.5µM* | 2µM*
COc1ccc(Nc2c3ccccc3nc3ccccc23)cc1 | ? | -102* | ? | ? | ? | ?
Cc1noc(-c2ccccc2)c1-c1ccccc1[N+](=O)[O-] | . | -100* | . | . | . | .
CC(C)CCCCCCCCCCCCC(=O)NCC(=O)NC1C(C)OC(Nc2ncnc3nc[nH]c23)C(O)C1O (centres undefined) | ? | -96* | ? | 2µM* | 0.079µM* | ?
CCOC(=O)c1ccc(N=c2sc(C(=O)OC)cc(=O)n2-c2ccc(C(=O)OCC)cc2)cc1 | i | 195 | 20µM* | -12% | -14% | -12%
CC(C)CCC(C)N=Cc1c(O)n(Cc2ccccc2)c(=O)c2ccccc12 (centres undefined) | . | 7 | -5% | -12% | -10% | 13µM*
Cc1cc(C(=O)Cn2nc(C(=O)O)c3ccccc3c2=O)c(C)n1CC(F)(F)F | -17% | 83 | 45% | -11% | 10% | ?
CC1(C)Cc2c(c(-c3ccco3)nc3sc4c(NCCO)ncnc4c23)CO1 | . | -75* | -29% | . | . | .
CC1Sc2ccc(S(=O)(=O)N3CCN(c4cccc(Cl)c4)CC3)cc2NC1=O (centres undefined) | . | 0 | ? | . | . | .
O=C(CN1C(=O)c2ccccc2S1(=O)=O)NCc1ccccc1Cl | 5% | 42 | 7% | -13% | 2% | -7%
Cc1c2cnn(CC(=O)N3CCN(c4ccccc4)CC3)c(=O)c2c(C)n1Cc1ccccc1Cl | -6% | 11 | ? | -2% | 15%[46.1 µM] | -1%[46.1 µM]
Cc1ccc(NC(=O)c2ccc(OCc3c(C)noc3C)cc2)cc1C | -19% | ? | 32µM* | -28% | ? | 10µM*
O=C(NCc1ccccn1)Nc1cc(Cl)ccc1Cl | . | -67* | 8% | . | . | .
COc1cc(=O)n2c(c1C(=O)N(C)Cc1cscn1)CCN(Cc1ccc3c(c1)OCCO3)CC2 | -17% | . | -12% | 0% | . | .
NS(=O)(=O)c1cccc(NC(=O)c2cncc(Br)c2)c1 | . | -9 | 6% | . | . | .

High-throughput results (PubChem)
